Measurements: PubChem BioAssay AID1159580 (chemical genetic matrix, 2015)
Several values for one entry are separate records, joined by “and”; a condition that tells them apart may be missing. Equal values may be shown once. Out of some 5,500 compounds screened, about 2,000 (36%) were called active. About 18% were inconclusive and are not listed. Rule as the data show it: active = normalized growth mostly below about 0.91 (no sharp cut-off); inconclusive = no clear call, values can overlap the other calls; inactive = mostly above about 0.92. This is one part of the list.

Assay: chemical genetic growth profiling, strain panel (AID 1159580);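 also: tested at 20 µM; growth read once vehicle control cultures reached saturation at 30 °C; 1 = growth at the plate median or of vehicle wells; lower values mean less growth of the strain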
Settings: S. cerevisiae deletion strains, growth OD

Measured: normalized growth

Nc1ccc(S(=O)(=O)Nc2ccc(Cl)nn2)cc1
inactive: locus YAL013W, strain DEP1, active compounds read low 1.01 | locus YAL021C, strain ccr4, active compounds read low 0.982 | locus YAL026C, strain drs2, active compounds read low 0.996 | locus YAL030W, strain snc1, active compounds read low 0.985 | locus YBL061C, strain skt5, active compounds read low 0.984 | locus YBR009C, strain hhf1, active compounds read low 0.994 | locus YBR021W, strain FUR4, active compounds read low 0.977 | locus YBR023C, strain chs3, active compounds read low 0.984 | locus YBR171W, strain sec66, active compounds read low 0.976 | locus YBR229C, strain ROT2, active compounds read low 0.995 | locus YBR231C, strain swc5, active compounds read low 0.995 | locus YBR279W, strain paf1, active compounds read low 0.998 | locus YCL011C, strain gbp2, active compounds read low 0.987 | locus YCL016C, strain dcc1, active compounds read low 0.971 | locus YCL029C, strain bik1, active compounds read low 0.996 | locus YCL061C, strain MRC1, active compounds read low 0.984 | locus YCL069W, strain vba3, active compounds read low 0.993 | locus YCR088W, strain abp1, active compounds read low 0.987 | locus YDL005C, strain med2, active compounds read low 0.996 | locus YDL035C, strain GPR1, active compounds read low 1.02 | locus YDL040C, strain nat1, active compounds read low 0.992 | locus YDL074C, strain BRE1, active compounds read low 0.978 | locus YDL101C, strain DUN1, active compounds read low 1.01 | locus YDL134C, strain PPH21, active compounds read low 1.01 | locus YDL185W, strain tfp1, active compounds read low 1.01 | locus YDL192W, strain arf1, active compounds read low 1.01 | locus YDR001C, strain nth1, active compounds read low 0.987 | locus YDR069C, strain doa4, active compounds read low 0.999 | locus YDR101C, strain arx1, active compounds read low 0.961 | locus YDR137W, strain rgp1, active compounds read low 0.996 | locus YDR150W, strain NUM1, active compounds read low 0.999 | locus YDR159W, strain sac3, active compounds read low 1.02 | locus YDR162C, strain NBP2, active compounds read low 1.02 | locus YDR195W, strain ref2 0.968 | locus YDR297W, strain sur2, active compounds read low 0.993 | locus YDR318W, strain mcm21, active compounds read low 1 | locus YDR334W, strain swr1, active compounds read low 0.984 | locus YDR335W, strain msn5, active compounds read low 0.994 | locus YDR388W, active compounds read low 1.01 | locus YDR392W, strain spt3, active compounds read low 0.929 | locus YDR502C, strain sam2, active compounds read low 1 | locus YEL003W, strain gim4, active compounds read low 1 | locus YEL037C, strain rad23, active compounds read low 0.991 | locus YEL061C, strain CIN8 (second series), active compounds read low 0.992 | locus YEL061C, strain CIN8, active compounds read low 1 | locus YER015W, strain faa2, active compounds read low 0.973 | locus YER016W, strain bim1, active compounds read low 1 | locus YER110C, active compounds read low 1.01 | locus YER111C, strain swi4, active compounds read low 0.986 | locus YER155C, strain BEM2 (second series), active compounds read low 1 | locus YER155C, strain BEM2, active compounds read low 0.998 | locus YER167W, strain BCK2, active compounds read low 1.01 | locus YFR010W, strain ubp6, active compounds read low 0.99 | locus YGL078C, strain dbp3, active compounds read low 1 | locus YGL086W, strain mad1, active compounds read low 0.988 | locus YGL167C, strain pmr1, active compounds read low 0.983 | locus YGL173C, strain kem1, active compounds read low 0.99 | locus YGL227W, strain vid30, active compounds read low 0.979 | locus YGL240W, strain doc1, active compounds read low 0.992 | locus YGL248W, strain PDE1, active compounds read low 0.999 | locus YGL253W, strain hxk2, active compounds read low 1 | locus YGR135W, strain pre9, active compounds read low 1.06 | locus YGR252W, strain gcn5, active compounds read low 1.04 | locus YHR013C, strain ard1, active compounds read low 0.965 | locus YHR027C, strain rpn1, active compounds read low 0.995 | locus YHR030C, strain SLT2, active compounds read low 1 and 0.995 | locus YHR079C, strain IRE1 (second series), active compounds read low 1.01 | locus YHR079C, strain IRE1, active compounds read low 0.989 | locus YHR094C, strain hxt1, active compounds read low 1.01 | locus YHR129C, strain ARP1, active compounds read low 1.01 | locus YHR142W, strain chs7, active compounds read low 0.994 | locus YHR200W, strain rpn10, active compounds read low 1 | locus YIL066C, strain RNR3, active compounds read low 0.992 | locus YIL073C, strain SPO22, active compounds read low 1.07 | locus YIL125W, strain kgd1, active compounds read low 0.994 | locus YIR030C, strain dcg1, active compounds read low 1.01 | locus YJL092W, strain hpr5, active compounds read low 0.983 | locus YJL095W, strain BCK1 (second series), active compounds read low 0.988 | locus YJL095W, strain BCK1, active compounds read low 1.01 and 0.984 | locus YJL115W, strain asf1, active compounds read low 0.991 | locus YJL129C, strain trk1, active compounds read low 1.01 | locus YJL134W, strain LCB3, active compounds read low 1.01 | locus YJL154C, strain vps35, active compounds read low 0.986 | locus YJL164C, strain tpk1, active compounds read low 0.985 | locus YJL166W, strain qcr8, active compounds read low 0.984 | locus YJL168C, strain set2, active compounds read low 1 | locus YJL187C, strain SWE1 (second series), active compounds read low 0.992 | locus YJL187C, strain SWE1, active compounds read low 0.986
